Screening data from PubChem.
BAZ2B inh: qHTS Assay for Inhibitors of BAZ2B; Potency, µM (top dose mostly 114 µM), for the others: top-dose activity change, negative = inhibition, most hits filed as inhibitors; 4.4% of 360,000 active; AlphaScreen BAZ2B-H3K14Ac peptide displacement; Bromodomain adjacent to zinc finger domain protein 2B (Homo sapiens), Q9UIF8; note: % is set by controls: 0 for no effect and ±100 for the full control effect; nearly all actives have a fitted effect of over 60% in size
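AlphaScreen displacement: compounds (up to 110uM) incubated 30 min at room temperature with a preformed 50 nM BAZ2B/50 nM biotinylated H3K14Ac peptide complex in PBS pH 7.4 with Tween-20. Donor and acceptor beads at 10 ug/mL final added, 20 min light-protected before reading.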
G9a block: qHTS Assay for Inhibitors of Histone Lysine Methyltransferase G9a; G9a H3K9 monomethylation, AlphaScreen, 2 h; Potency, µM (highest dose often 102 µM), for inactives: top-dose activity, negative = inhibition, actives largely listed as inhibitors; 8.8% of 350,000 active; note: % is set by controls: 0 for no effect and ±100 for the full control effect; nearly all actives have a fitted effect of over 75% in size
Target sequence (Q96KQ7 913-1193 limits assumed): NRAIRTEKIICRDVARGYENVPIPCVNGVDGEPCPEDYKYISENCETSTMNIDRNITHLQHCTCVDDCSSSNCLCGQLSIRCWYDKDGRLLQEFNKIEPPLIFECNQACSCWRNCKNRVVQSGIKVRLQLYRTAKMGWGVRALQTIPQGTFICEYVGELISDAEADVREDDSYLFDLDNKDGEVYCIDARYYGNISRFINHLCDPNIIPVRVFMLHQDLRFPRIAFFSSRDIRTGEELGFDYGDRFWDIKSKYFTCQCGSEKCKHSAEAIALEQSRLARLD
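Using a bead-based AlphaScreen, monomethylated H3K9 product from 2 h room-temperature reactions (G9a 20 nM, peptide 500 nM, SAM 20 uM) was detected with 0.5 ug/mL rabbit anti-H3K9me1 antibody.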
JMJD2A Tudor: qHTS Assay for Inhibitors of JMJD2A-Tudor Domain; 4.4% of 390,000 active; Potency, µM (top dose mostly 114 µM), without a hit: at the highest dose activity change, negative = inhibition, hits mostly inhibitors; AlphaScreen JMJD2A-Tudor / H3K4me3 peptide binding; Lysine-specific demethylase 4A (Homo sapiens), O75164; note: % is set by controls: 0 for no effect and ±100 for the full control effect; nearly all actives have a fitted effect of over 50% in size
HP1b chromo inh: HTS for Inhibitors of HP1-beta Chromodomain Interactions with Methylated Histone Tails. AlphaScreen HP1-beta / biotin-H3K9me3 peptide binding. Chromobox protein homolog 1 (Homo sapiens), P83916. 0.56% of 390,000 active. Potency, µM (titrated, usually from 114 µM), without a hit: top-dose activity change, negative = inhibition, actives largely listed as inhibitors. AID 540317, 2011; note: nearly all actives have a fitted effect of over 70% in size
Target sequence (P83916 whole entry, looked up): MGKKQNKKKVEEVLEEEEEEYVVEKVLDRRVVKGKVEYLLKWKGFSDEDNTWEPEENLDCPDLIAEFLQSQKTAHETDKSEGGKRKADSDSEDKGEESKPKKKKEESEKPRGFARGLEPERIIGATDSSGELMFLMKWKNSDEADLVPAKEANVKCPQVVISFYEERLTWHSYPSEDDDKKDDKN
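AlphaScreen: HP1-beta (50 nM) preformed 30 min with biotin-H3(1-18)K9me3 peptide (50 nM) in PBS pH 7.4, 0.01% Tween-20. Compound added for 30 min at RT, then streptavidin donor/nickel chelate acceptor beads (10 ug/mL) for 30 min.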
PLK1 PBD inh: qHTS for Inhibitors of PLK1-PDB (polo-like kinase 1 - polo-box domain): Primary Screen; AID 720504, 2013; Serine/threonine-protein kinase PLK1 (Homo sapiens), P53350; Plk1 PBD binding of FITC phosphopeptide, fluorescence polarization; Potency, µM, for inactives: max response, negative = inhibition, actives largely listed as inhibitors; 2.8% of 360,000 active; note: series mostly up to about 57 µM; % is set by controls: 0 for no effect and ±100 for the full control effect; nearly all actives have a fitted effect of over 65% in size
Sfp PPTase inh: qHTS Assay for Inhibitors of Bacillus subtilis Sfp phosphopantetheinyl transferase (PPTase); Biochemical Sfp PPTase activity, qHTS; Potency, µM, for inactives: largest response in the series, negative = inhibition, usual class: inhibitors; 3.5% of 310,000 active; AID 1490, 2009;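 note: the enzyme is Sfp with the accession as filed and its product quenches rhodamine fluorescence; 0% = enzyme reaction without inhibitor and -100% = no enzyme wells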
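Compounds were incubated with enzyme (final 15 nM) for 15 min at room temperature before substrate addition started the reaction. Fluorescence at 525 nm excitation, 598 nm emission was recorded immediately and after 30 minutes.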
* marks the source's active call; other numbers are inactive results; ? = inconclusive; nt = not tested or not shown; [ ] = dose if it differs, or a comment. The list is not random: actives were taken first. Their share in the collection is about 12%. Calls come from the whole dose curve; as a rule, active = well fitted curve in the direction sought with a large enough effect; inconclusive = small, poorly fitted or top-dose-only effect, or another doubt; inactive = no such curve, though single readings can be large; an effect the other way counts as inactive or inconclusive. Potency is the fitted concentration of half-maximal effect.

SMILES	BAZ2B inh	G9a block	JMJD2A Tudor	HP1b chromo inh	PLK1 PBD inh	Sfp PPTase inh
Cc1c(C(=O)Nc2ccc(-c3nnc4n3CCCCC4)cc2)oc2c1ccc1ccccc12	-31.9%	50.1µM*	?	-8.8%	0.5%	?
CCN(CC)c1ccc(NS(=O)(=O)c2ccc(-c3cnc(C4CC4)o3)cc2)c(C)c1	14.1µM*	?	17.8µM*	?	nt	nt
COc1ccc(-n2nc(C(=O)N3CCCC(C)C3)c3c4ccccc4n(C)c3c2=O)cc1 (centres undefined)	nt	-42.4%[59 µM]	-20.0%	21.2%	nt	nt
COC(=O)C1CCN(C(=O)COC(=O)c2cc(-c3ccccc3)nc3ccc(OC)cc23)CC1	6.7%	47.9%[12.7 µM]	-2.3%	39.3%	-16.6%	nt
O=C(O)/C=C/C(=O)Nc1ccc(C2(c3ccc(NC(=O)/C=C/C(=O)O)cc3)c3ccccc3-c3ccccc32)cc1	50.1µM*	nt	-35.4%	16.6%	29.9µM*	-9.5%
Clc1ccc2nc(-c3ccc(Br)s3)cn2c1	-2.0%	50.1µM*	-17.2%	-3.8%	-4.9%	19.3%
N#Cc1c(-n2ncnc2-c2ccc(F)cc2)sc2c1CCCCC2	7.08µM*	?	?	?	nt	nt
C=CCn1c(C)nnc1SCC(=O)Nc1cc(S(=O)(=O)N2CCCC2)ccc1Cl	0.3%	4.1%[0.501 µM]	-7.6%	34.6%	-1.2%	nt
O=C(CNC(=O)c1cc(Cl)cc([N+](=O)[O-])c1)OCC(=O)N1CCCCC1	-11.3%	-2.9%[2.33 µM]	-3.4%	26.5%	-2.4%	nt
CCc1nc2c(OCCOc3ccc(F)cc3)cccn2c1N(C=O)Cc1ccc(OC)cc1	nt	nt	nt	nt	-11.0%	nt
COc1ccc(C(=O)COC(=O)CN2C(=O)C3C4CCC(C4)C3C2=O)cc1 (centres undefined)	-0.7%	11.0%	50.1µM*	7.7%	23.8µM*	19.2%
C=CCSc1nc(-c2ccccc2)c2cc(Cl)ccc2n1	195.2%	41.5%[59 µM]	200.7%	301.5%	-3.4%	-9.8%
Cc1cc(C)c2c(N=NN(C)C)[nH]nc2n1	5.4%	44.7µM*	-6.4%	31.1%	?	-0.1%
COc1ccccc1OCCNC(=O)C1CC(=O)N(Cc2ccc(C)cc2)C1 (centres undefined)	5.0%	?	-4.1%	22.2%	-9.4%	nt
Cc1cc(C)n2nc(SCc3nnc(-c4ccc(F)cc4)o3)nc2n1	-18.4%	31.6µM*	nt	nt	nt	-15.8%
O=C(CN1C(=O)C2CC=CCC2C1=O)Nc1ccc(Br)cc1 (centres undefined)	-0.3%	-0.4%	-13.1%	19.7%	-5.4%	17.1%
COC1CC2CCC(C)[C@](O)(O2)C(=O)C(=O)N2CCCCC2C(=O)OC(C(C)CC2CCC(O)C(OC)C2)CC(=O)C(C)/C=C(/C)C(O)C(OC)C(=O)C(C)CC(C)C=CC=C/C=C\1C (some centres undefined)	nt	-3.6%[12.7 µM]	nt	nt	nt	-5.0%
N#Cc1cc(Oc2cccc3cccnc23)c(-n2nnc3ccccc32)cc1C#N	-4.4%	?	-5.8%	41.8%	-12.9%	50.1µM*
NC(=O)c1cc(-c2csc(NCCc3ccccc3)n2)ccc1O	56.2µM*	35.5µM*	?	?	29.9µM*	?
COc1ccccc1C(C)NC(=O)CCC(=O)N1CCN(S(=O)(=O)c2ccc(Cl)cc2)CC1 (centres undefined)	nt	nt	-12.0%	19.5%	4.3%	nt
CC(C)Cn1c(-c2ccco2)csc1=Nc1cccnc1	31.6µM*	44.7µM*	-31.5%	-9.4%	?	?
Cc1cccc(Nc2nnc(-c3ccc(C)c(S(=O)(=O)N4CCOCC4)c3)c3ccccc23)c1	-11.1%	-33.7%[59 µM]	-15.0%	20.1%	nt	nt
CN1CCN(C(=O)C2CCC(=O)N(CCc3cccc(F)c3)C2)CC1 (centres undefined)	-9.0%	-42.6%	-19.3%	11.8%	2.5%	13.5%
Cc1cc(C(=O)NCCN2C(=O)S/C(=C\c3cccs3)C2=O)ccc1[N+](=O)[O-]	-31.5%	-13.4%[59 µM]	-14.0%	16.3%	-15.6%	35.5µM*
CC1=C(C#N)C(=O)NC(=O)/C1=C\c1ccc(-c2cc(C)c(C)cc2[N+](=O)[O-])o1	44.7µM*	10µM*	56.2µM*	?	4.74µM*	50.1µM*
SMILES	BAZ2B inh	G9a block	JMJD2A Tudor	HP1b chromo inh	PLK1 PBD inh	Sfp PPTase inh
CN(C)C1CCc2[nH]c3ccc(NC(=O)c4ccc(F)cc4)cc3c2C1 (centres undefined)	nt	nt	nt	nt	nt	3.9%
COc1ccc(CNC(=O)COC(=O)c2nc3nc(C)cc(C)n3n2)cc1	-5.8%	4.3%[12.7 µM]	-12.0%	15.1%	0.0%	nt
Cc1cc(NC(=O)CSc2nnc(C3COc4ccccc4O3)n2N)no1 (centres undefined)	-17.8%	?	-19.1%[11.4 µM]	-6.9%	7.52µM*	?
CC(C)NC(=O)C1Cc2c(-c3ccc4c(c3)OCO4)ccnc2O1 (centres undefined)	nt	nt	nt	nt	-6.1%	nt
O=C(c1ccccc1)N1CCN(c2ccc([N+](=O)[O-])c(NCc3cccnc3)c2)CC1	-31.1%	22.5%[59 µM]	?	?	-5.1%	21.2%
CS(=O)(=O)N(Cc1ccco1)CC(O)Cn1c2ccccc2c2ccccc21 (centres undefined)	?	14.1µM*	?	-17.5%	-2.7%	7.3%
COc1ccc(N2CC(C(=O)Nc3nnc(SCc4cccnc4)s3)CC2=O)cc1 (centres undefined)	-13.5%	50.1µM*	-13.1%	30.9%	-19.2%	-14.7%
COc1cccc(CN(C)C(=O)Cn2cc(C)c(=O)[nH]c2=O)c1	nt	nt	?	13.9%	-16.8%	nt
COc1cccc(-c2nc(CS(=O)(=O)CC(=O)NCCCOC(C)C)c(C)o2)c1	-5.6%	12.4%[0.501 µM]	7.9%	20.3%	-7.3%	-14.2%
CC12CCC(C(=O)NCc3ccc4c(c3)OCO4)(C(=O)C1=O)C2(C)C (centres undefined)	-21.8%	44.7µM*	0.9%	28.5%	-8.7%	10.8%
Cc1ccc(NC(=O)CSc2nnc3nc(C)cc(C)n23)cc1	8.8%	-1.1%[59 µM]	-5.5%	59.1%	nt	nt
CCCCCn1c(NCc2ccccc2OC)nc2ccccc21	-19.2%	-10.9%[59 µM]	-24.4%	32.2%	nt	nt
COC(=O)C1=C2SC(C)C(=O)N2C(N)=C(C#N)C1c1cc(OC)c(OC)c(OC)c1 (centres undefined)	-7.2%	?	0.0%	32.9%	-8.9%	35.5µM*
Cc1c(NC(=S)N/N=C/c2ccc(Br)cc2)c(=O)n(-c2ccccc2)n1C	-18.0%	-46.5%	-9.4%	22.2%	-3.9%	18.2%
COC(=O)CN=Cc1c(C)[nH]n(-c2ccccc2)c1=O	-16.9%	?	-2.5%	39.8%	0.4%	-7.1%
